About 83,000 compounds went through this panel and 20% of them were active in at least one assay; those are over-represented in the sample as a whole.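 Values shown are percent growth following 48 h exposure of cells in 96-well plates to a single concentration of compound; below 10 was considered active.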 Values without a mark were called inactive. The source made the active and inactive calls.
Each molecule was assayed on SN12C renal (assay: NCI-60 one-dose screen, 48 h (100 = growth as untreated, 0 = no growth, -100 = all killed)). Details: 10 µM.

In order of falling growth:
1. NC(=S)N/N=C/c1ccc(N)cc1  108%
2. CCCNC(=O)c1ccc(S(N)(=O)=O)cc1  107%
3. C=CCc1cc(C(C)=O)cc(OC)c1O  105%
4. CCCC1(c2ccccc2)NC(=O)NC1=O (centres undefined)  104%
5. CC(=O)NC(N)=S  104%
6. OCC1OC(OC2C(O)C(CO)OC2(CO)OC2OC(CO)C(O)C(O)C2O)C(O)C(O)C1O (centres undefined)  103%
7. OCCN(CCO)C(=S)S  102%
8. CNC(=S)NC(C)(C)C  102%
9. c1c(-c2cc(C3CC3)[nH]n2)n[nH]c1C1CC1  102%
10. CS(=O)CC1=NC(=N)N=C1CS(C)=O (centres undefined)  101%
11. CC1(O)OC(COc2ccc(Cl)cc2)COC1O (centres undefined)  101%
12. O=C1Cc2ccccc2C(=O)O1  101%
13. CC(=O)OCC1=CC2OC(=O)C3=COC(OC4OC(CO)C(O)C(O)C4O)C1C32 (centres undefined)  101%
14. COc1ccc(C2(O)CCCCC2)cc1  101%
15. Cc1cc(NC(=O)CSCC(=O)O)no1  101%
16. O=C1NC(=O)C2C(=O)NC(=O)C1C21CCc2ccccc21 (centres undefined)  100%
17. CCC(C)(C)C1CCC(O)CC1 (centres undefined)  98.7%
18. CCS(=O)(=O)CCCl  97.8%
19. COc1ccc(C2OC(N)=C(O)C2=O)cc1OC (centres undefined)  96.1%
20. COC(=O)c1[nH]c(=O)c(C#N)c(C(=O)OC)c1C(=O)c1ccccc1  95%
21. CCCC(=O)c1cc(C)ccc1OC  94.5%
22. CC(=O)Cc1cc(-c2cc(CC(C)=O)[nH]n2)n[nH]1  94.2%
23. C=CCNc1ccccc1  94.1%
24. N#Cc1ccc(NC(=O)Nc2cccc(C#N)c2)cc1  94%
25. COc1ccc(-c2cc(-c3cc(-c4ccc(OC)cc4)nc(N)n3)nc(N)n2)cc1  93.8%
26. COC(=O)c1cc(-c2ccc(Cl)c(Cl)c2)[nH]c(=O)c1C#N  93.7%
27. COC(=O)C(C)Oc1ccc(OC#N)cc1 (centres undefined)  91.8%
28. OC(c1ccccn1)C(O)c1ccccn1 (centres undefined)  91.5%
29. Cc1ccccc1N=C(c1ccccc1)C1C(=O)c2ccccc2C1=O  90.9%
30. Cc1ccc(/C=C2\SC(=S)N(c3ccc(F)cc3)C2=O)o1  87%
31. CC(=O)Nc1ccc(NC(C)=O)c2c1C(=O)c1ccccc1C2=O  86.9%
32. Cc1cc2nc(CC(=O)c3cccc([N+](=O)[O-])c3)c(=O)[nH]c2cc1C  86.5%
33. CCOC(=O)c1cc(/C=C/c2cccc(Cl)c2)on1  86.2%
34. Oc1ccccc1O  83.8%
35. O=[N+]([O-])c1cccc(N=Nc2ccc(O)cc2O)c1  79.6%
36. O=C(Cc1nc2ccc([N+](=O)[O-])cc2nc1CC(=O)c1ccccc1)c1ccccc1  75%
37. CCc1nc(N)nc(N)c1-c1ccc(Cl)cc1  64.7%
38. Nc1ncnc2[nH]ncc12  14%

For `CN(C)CCN(C)CC(C)(C)C(=O)/C=C/c1ccc(Cl)cc1`, the growth was 2.97% (active).

Reference: PubChem BioAssay (NCI)
